Screening results deposited in PubChem BioAssay by several laboratories.
ugtP null kill = growth inhibition of ugtP-null S. aureus, primary screen, RN4220 ugtP deletion, OD600 | 16 h | growth inhibition, % (no concentration beside the values) | hit rate 0.54% among 330,000 | AID 1259309, 2017; in the data active means growth inhibition above about 68%;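 further: plate controls were untreated wells for no effect and antibiotic for full effect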
Mtb hypoxia rep = PubChem AID 1159583; fluorescence inhibition, % (no concentration beside the values); M. tuberculosis hypoxia-regulated fluorescent reporter, fluorescence; hit rate 0.1% among 300,000; in the data active means fluorescence inhibition mostly above about 23%, no sharp cut-off; inactive means mostly below about 17%
DUSP3 inh = VHR1 phosphatase inhibitors, primary screen, biochemical, absorbance, uHTS; Dual specificity protein phosphatase 3 (Homo sapiens), P51452; recombinant VHR phosphatase, pNPP absorbance; AID 1654, 2009; inhibition, % at 13.3 µM; hit rate 0.52% among 290,000; in the data active means inhibition above about 50%
Target sequence (P51452 whole entry, looked up): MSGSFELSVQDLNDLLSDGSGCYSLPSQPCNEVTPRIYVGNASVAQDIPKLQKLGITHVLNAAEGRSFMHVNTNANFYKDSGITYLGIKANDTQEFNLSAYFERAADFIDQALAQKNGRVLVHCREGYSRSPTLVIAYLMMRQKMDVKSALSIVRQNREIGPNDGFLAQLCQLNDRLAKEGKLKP
SSB-PriA inh = inhibitors of Klebsiella pneumoniae PriA binding to SSB C-terminal tail, primary screen, biochemical, AlphaScreen. PriA–SSB C-terminal tail interaction (Klebsiella pneumoniae). AlphaScreen SSBct-PriA binding, biotinylated peptide. inhibition, % at 33 µM. hit rate 0.6% among 430,000. AID 1272365, 2023; in the data active means inhibition mostly above about 37%, no sharp cut-off; inactive means mostly below about 20%;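 further: plate controls were negative control peptide for no effect and reference peptide for full effect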
RN4220 kill = growth inhibition of S. aureus RN4220, primary screen, OD600. 16 h. inhibition, % (test concentration not listed). hit rate 0.33% among 330,000; in the data active means inhibition above about 85%;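 further: plate controls were untreated cells for no effect and reference antibiotic for full effect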
PfHsp40 rescue = rescue of yeast from PfHsp40 toxicity, primary screen, S. cerevisiae, ATP luminescence; S. cerevisiae expressing PfHsp40, growth rescue; growth rescue, % at 12.5 µM; hit rate 0.68% among 340,000; in the data active means growth rescue above about 28%, passing the limit was not always enough;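 further: yeast W303a lacking pdr1 and pdr3 grown in galactose medium; growth measured after three days at 30 °C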
* marks the source's active call; other numbers are inactive results; nt = no result shown; ! = repeats disagree. A selection: hits, their analogues and other compounds. The true share with any hit is near 1.8%.

SMILES | ugtP null kill | Mtb hypoxia rep | DUSP3 inh | SSB-PriA inh | RN4220 kill | PfHsp40 rescue
O=c1c2ccccc2oc2ccc(-c3ccc4[nH]ccc4c3)cc12 | 92.3* | 3.2 | nt | -4.9 | 12.9 | 21.1
Cc1cccc(-n2c(Cc3cccn3C)nnc2SCC(=O)N2CCN(c3ccccc3)CC2)c1C | nt | nt | nt | 36.0* | nt | nt
Cc1cccn2cc(-c3cccc(NC(=O)c4cc(=O)[nH]cn4)c3)nc12 | nt | nt | nt | -5.0 | nt | nt
COc1ccc(-c2csc(NC(=O)c3ccccc3NS(=O)(=O)c3ccc(F)c(F)c3)n2)cc1 | 85.3 | -5.0 | 5.2 | 8.2 | 89.3* | 9.0
O=C(C(=O)c1cc(Br)ccc1O)c1cc(Br)ccc1O | 100.3* | 8.2 | nt | 0.6 | 100.2* | 111.8*
O=C(c1cnn2c(C(F)(F)F)cc(-c3ccccc3)nc12)N1CCCCC1c1cccnc1 (stereo unspecified) | -1.5 | -11.3 | 36.1 | 2.0 | -1.8 | 1.3
CC(=O)Nc1ccc(S(=O)(=O)N2CCC(Oc3cccnn3)CC2)cc1 | nt | nt | nt | -15.0 | nt | nt
CCN(Cc1ccccc1)C(=O)CSc1nc(C)cc(C)c1C#N | 9.9 | 12.2 | -27.2 | -6.5 | 4.0 | 128.6*
Cc1cc(C)c(C)c(OCCOCCN2CCN(C)CC2)c1 | 1.3 | 9.3 | -9.9 | -4.3 | 1.8 | 122.7*
CC(C)Cc1cc(C(=O)NCc2ccco2)no1 | 9.1 | nt | 2.9 | 95.5* | 3.1 | -0.4
O=C(N/N=C\c1cccc([N+](=O)[O-])c1O)C1COc2ccccc2O1 (stereo unspecified) | nt | nt | 10.2 | nt | nt | 42.2*
CC1(C)CC(=O)c2cc(OCC(=O)NCCCN3CCN(c4ccc(F)cc4)CC3)ccc2O1 | 4.3 | 8.5 | 52.6* | 14.2 | 8.8 | -0.2
Cc1nc(SCc2ccc(OCCC(C)C)cc2)n[nH]1 | 3.8 | 10.5 | 28.6 | 4.5 | 17.4 | 300.9*
N#C/C(=N/Nc1ccc([N+](=O)[O-])cc1)C(=N)N1CCCCC1 | nt | nt | -9.6 | nt | nt | -1.4
CCCN(CC(=O)Nc1ccccc1C)C(=O)c1ccc2ccccc2n1 | 0.4 | -20.5 | nt | -14.5 | -0.3 | -0.3
COc1ccc(Nc2nc(N)c(C(=O)c3ccc(F)cc3)s2)cc1 | nt | nt | 2.4 | 10.0 | nt | 33.6*
CN1C(=O)C(C)(C)COc2cc(NC(=O)c3ccc4nsnc4c3)ccc21 | nt | nt | nt | -17.0 | nt | nt
OCCOCCn1c(C2CCCN2c2nc(-c3ccc(F)cc3)cs2)nc2cc(Cl)c(Cl)cc21 (stereo unspecified) | -8.9 | -1.1 | nt | 0.1 | -12.8 | 143.4*
CC(=O)N1CCN(Cc2nc3cc(NC(=O)c4ccc(F)cc4)ccc3n2C)CC1 | -70.1 | 15.1 | 56.7* | -8.3 | 9.9 | -0.7
COCCCn1c(C(=O)NCCN2CCOCC2)cc2c(=O)n3ccccc3nc21 | 1.1 | 0.5 | 17.9 | -1.6 | 1.1 | 44.4*
Clc1ccc(CN2CCCCCC2)cc1 | 9.0 | 5.5 | 2.3 | -20.5 | -0.6 | 2.1
Cc1ccc(C(=O)c2ccccc2C(=O)O)c(O)c1 | 10.9 | 18.3 | 19.4 | 3.5 | 9.7 | -0.2
O=C(Nc1nnc(SCc2ccc(F)cc2)s1)c1ccccn1 | 98.9* | 5.7 | 17.9 | 78.3* | 98.4* | 161.4*
COc1ccc(C=NNC(=O)Cn2nc(C)c([N+](=O)[O-])c2C)cc1 | 2.4 | 4.7 | nt | -2.9 | 6.4 | nt
Cc1ccc2nc(N3CCN(C(=O)CCCC(=O)O)CC3)nc(-c3ccccc3)c2c1 | 6.4 | -14.0 | 23.1 | -2.6 | 2.6 | 4.9
SMILES | ugtP null kill | Mtb hypoxia rep | DUSP3 inh | SSB-PriA inh | RN4220 kill | PfHsp40 rescue
CC(=NNC(=O)C1COc2ccccc2O1)c1cccs1 (stereo unspecified) | 1.6 | 6.8 | nt | -14.4 | 2.3 | nt
C=CC#CC[N+]1(CC#Cc2ccccc2)CCOCC1 | -3.5 | 10.9 | 8.2 | 53.6* | 2.1 | -0.7
CCCN1CCCc2cc(CCNS(=O)(=O)c3ccc(C)cc3)ccc21 | nt | nt | nt | 70.8 | nt | nt
O=C(Nc1nc(-c2ccccn2)cs1)C12CC3CC(CC(O)(C3)C1)C2 | -1.8 | 7.5 | -2.2 | 76.4* | 6.3 | 2.0
Cc1ccc(S(=O)(=O)N(C)C)cc1NC(=O)COC(=O)CCC1CCCC1 | 10.2 | 3.9 | nt | -8.6 | 1.1 | -0.4
CC(C)NC(=O)CSc1cccc2cccnc12 | nt | nt | nt | 34.1 | nt | nt
CCOC(=O)c1[nH]cnc1C(=O)O | 2.1 | nt | 3.6 | -2.4 | -0.5 | 0.0
COc1ccccc1N1CCN(C(=O)/C=C/c2ccccc2)CC1 | 4.7 | nt | 52.9* | 0.4 | 2.6 | -0.4
CCCOc1ccc(-c2nc(C#N)c(N3CCCC3)o2)cc1 | nt | nt | nt | 60.6 | nt | nt
C=C(C)CN(CC)c1nc(N)c2c(N)nc3c(c2c1C#N)CC(=O)N3C12CC3CC(CC(C3)C1)C2 | -15.4 | -71.2 | 32.9 | 6.6 | -0.5 | -1.4
CCOC(=O)c1c2c(n(-c3ccc(OC)cc3)c1C)C(=O)C(=O)c1ccccc1-2 | nt | nt | nt | 3.9 | nt | 85.3*
COC(=O)c1ccc(-c2ccco2)n1Cc1ccccc1Cl | 85.3* | 13.2 | 22.3 | -4.4 | -1.4 | 1.3
CO[C@H]1/C=C/O[C@@]2(C)Oc3c(C)c(O)c4c(O)c(c5c(c4c3C2=O)=NC2(CCN(CC(C)C)CC2)N=5)NC(=O)/C(C)=C\C=C\[C@H](C)[C@H](O)[C@@H](C)[C@@H](O)[C@@H](C)[C@H](OC(C)=O)[C@@H]1C | nt | nt | nt | 33.4 | nt | nt
COCCn1c(=NC(=O)c2cccc(C)c2)sc2cc(NC(C)=O)ccc21 | nt | nt | nt | -16.0 | nt | nt
Cc1ccc(S(=O)(=O)N2C(=O)CCC2C(=O)N2CCCCC2)cc1 (stereo unspecified) | 8.2 | 17.9 | 52.0* | -6.0 | 4.6 | -2.2
COc1ccc(Br)cc1C=NNc1ccc(S(=O)(=O)Nc2ccccc2C(=O)O)cc1[N+](=O)[O-] | 99.5* | 10.8 | nt | 6.6 | 99.5* | nt
CCC1Oc2ccccc2N(CC(=O)NC2CCCCC2)C1=O (stereo unspecified) | 100.8* | 1.4 | -7.7 | -6.7 | 9.7 | 0.1
Cc1cc(OC2CCN(C(=O)CCc3ccc(OCc4ccccc4)cc3)C2)cc(=O)n1C (stereo unspecified) | nt | nt | nt | -20.0 | nt | nt
O=C(Nc1cccc(NC(=O)c2ccccc2)n1)c1ccccc1 | 31.2 | 7.3 | 11.4 | -21.8 | 95.7* | 6.1
CCCCCCCCCCCC1=C(O)C(=O)C=C(O)C1=O | 99.6* | nt | nt | -14.3 | 99.5* | 3.4
O=C(CCc1cccc(Cl)c1)NC[C@@H](O)Cc1ccccc1 | nt | nt | nt | -23.0 | nt | nt
Cc1cccc(-n2c(-c3csc(C(C)C)c3)n[nH]c2=S)c1 | 15.7 | -3.2 | -12.2 | 4.9 | 3.3 | -1.5
CCCCCCCCOC(=O)C1=C(C)Nc2nnnn2C1c1cccs1 (stereo unspecified) | 49.0 | -0.6 | -17.1 | -0.8 | -0.9 | 76.1*
O=C(NCCn1ncc2c(NCc3ccc(F)cc3)ncnc21)c1ccccc1C(F)(F)F | nt | nt | nt | -10.0 | nt | nt
CCN(CC)c1ccc(NC(=O)CCc2c(C)nn(-c3nc(C)cc(=O)[nH]3)c2C)c(C)c1 | nt | nt | nt | 5.0 | nt | nt
CC(C)(C)C(=O)Nc1nc(CC(=O)NCCC2=CCCCC2)cs1 | nt | nt | nt | 19.0 | nt | nt
O=C(COC(=O)c1cc(Cl)nc(Cl)c1)NCCc1ccc(F)cc1 | 1.5 | 25.5* | nt | -4.7 | 3.1 | 0.2
COc1ccc(C(=O)C(CN2CCCC2)c2ccccc2)cc1 (stereo unspecified) | nt | nt | 9.9 | -2.6 | nt | 1.1
COc1ccc(C=NNC(=O)CNC(=O)c2ccncc2)cc1OC | 11.3 | -2.3 | nt | -8.4 | 2.1 | nt
